Screening data: PubChem BioAssay, several laboratories
FXN GAA850 act = frataxin GAA850 promoter activation | HEK293 lucGAA850 FXN promoter luciferase reporter, 24 h; percent of 10 µM SAHA response | activation, % at 6 µM | 360,000 compounds, 0.56% hits | AID 540364;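 active means activation above the average of all compounds screened plus 3 SD, cutoff fixed separately per campaign, cut at about 7.5% in these data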;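 further: 0% = DMSO wells and 100% = 10 µM SAHA wells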
AHR activator = activators of human aryl hydrocarbon receptor; P35869; AHR-responsive luciferase reporter cells, luminescence; activation, % at 5 µM; 320,000 compounds, 2.5% hits; AID 2796; in the data active means activation above about 47%;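 further: 0% = vehicle wells and 100% = reference agonist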
Target sequence (P35869 whole entry, looked up): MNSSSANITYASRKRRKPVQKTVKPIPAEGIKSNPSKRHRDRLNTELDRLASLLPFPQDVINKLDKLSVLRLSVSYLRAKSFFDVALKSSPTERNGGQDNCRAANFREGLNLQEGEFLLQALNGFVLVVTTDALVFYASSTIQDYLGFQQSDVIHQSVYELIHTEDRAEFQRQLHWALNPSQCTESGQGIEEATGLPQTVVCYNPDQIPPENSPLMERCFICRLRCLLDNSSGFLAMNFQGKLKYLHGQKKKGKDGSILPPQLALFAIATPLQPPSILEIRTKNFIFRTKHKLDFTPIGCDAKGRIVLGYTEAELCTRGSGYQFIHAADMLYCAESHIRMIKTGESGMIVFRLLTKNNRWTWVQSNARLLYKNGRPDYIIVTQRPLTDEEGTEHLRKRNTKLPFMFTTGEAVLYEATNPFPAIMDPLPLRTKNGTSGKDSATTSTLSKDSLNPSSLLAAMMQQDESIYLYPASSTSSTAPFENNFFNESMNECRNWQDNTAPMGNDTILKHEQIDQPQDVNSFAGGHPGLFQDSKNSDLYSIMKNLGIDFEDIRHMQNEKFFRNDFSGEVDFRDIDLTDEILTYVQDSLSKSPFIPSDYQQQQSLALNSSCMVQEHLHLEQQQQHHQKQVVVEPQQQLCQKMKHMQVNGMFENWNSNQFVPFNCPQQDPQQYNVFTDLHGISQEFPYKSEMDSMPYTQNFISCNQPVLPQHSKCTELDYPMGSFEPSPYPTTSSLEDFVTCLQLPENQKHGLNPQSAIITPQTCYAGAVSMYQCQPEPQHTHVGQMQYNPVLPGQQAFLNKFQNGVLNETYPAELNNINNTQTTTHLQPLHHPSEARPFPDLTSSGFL
HSF1 activator = increases HSF-1 driven luciferase reporter signal; NIH3T3-HGL HSF-1 luciferase reporter, MG132, 8 h; 100% = twice DMSO control signal; activation, % at 9 µM; 300,000 compounds, 1.7% hits; AID 504408;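 active means mean replicate activation of at least 50% with a set share of replicates each reaching 50%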;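 further: 0% = median of the neutral control wells and 100% = twice that signal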
HSF1 inhib = HSF1 inhibition; activity change, negative = inhibition, % at 7.5 µM (by protocol); 300,000 compounds, 0.77% hits; NIH3T3-HGL HSE-luciferase, MG132-induced, luminescence 8 h; active compounds read low;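 active means more than half of replicate wells show activity change below -50%, luminescence cut by over half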;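 further: luciferase reports HSF-1 transcriptional activity via heat shock element; 0% = median of DMSO wells and -100% = zero luminescence signal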
NR0B1 inh = inhibitors of human orphan nuclear receptor DAX1 (NR0B1) | P51843 | HEK293 Gal4-DAX1 luciferase reporter, luminescence | inhibition, % at 6.75 µM | 340,000 compounds, 0.99% hits | AID 504766;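 active means inhibition above the mean over all tested compounds plus 3 SD, cut at about 4.2% in these data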;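 further: 0% = DAX1-transfected cells with DMSO and 100% = empty-vector control cells with DMSO; inhibition shows as a rise in luminescence from relieved DAX1 repression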
* marks the source's active call; other numbers are inactive results; . = no result shown. In the library only some 5.4% were active in any assay of this set; here they are far more common.

SMILES	FXN GAA850 act	AHR activator	HSF1 activator	HSF1 inhib	NR0B1 inh
C=CCOc1ccc(/C=C(\C#N)C(=O)Nc2ccccn2)cc1OC	1	-1	1	-3	4.7*
Cc1cc(C)cc(Nc2cc(C)nc3nc(C)nn23)c1	0	51*	6	3	2
CCCC(=O)Nc1nc(C)c(-c2csc(Nc3ccccc3C)n2)s1	-1	15	-2	0	0
Cc1ccc(S(=O)(=O)NCC(=O)Nc2cccnc2)cc1C	0	2	.	.	0
CC(C)(CO)NC(=O)C(Cc1ccccc1)N1C(=O)c2ccccc2C1=O (centres undefined)	2	2	12	6	1
CS(=O)(=O)Oc1ccc2c(c1)O/C(=C\C=C\c1ccccc1)C2=O	1	-2	109*	56	-1
C/C(=N\O)c1cc(Cl)ccc1O	2	4	-3	-4	-1
CC(C)N1CCC(=NNC(=O)c2cccs2)CC1	7	25	3	15	1
Cc1ccc(OCC(=O)O/N=C(\N)c2ccccn2)cc1	4	2	57*	28	3
CCc1nnc(NC(=O)c2ccc3ccccc3n2)s1	4	28	27	11	1
Cc1ccc(NC(=O)c2sc(Cl)nc2-c2ccccc2)cc1C	0	6	61*	26	1
COc1ccccc1NC(=O)C(=O)Nc1ccccn1	1	39	59*	28	1
O=C(CN1C(=O)C(=O)N(C2CCCC2)C1=O)NCCc1ccc(Cl)cc1Cl	1	0	.	.	0
O=C(COc1ccccc1)Nc1ccc(Cl)cn1	2	-5	43	16	-1
CCCc1ccc(C(O)c2ncc(-c3cccc(C)c3)[nH]2)cc1 (centres undefined)	0	.	.	.	.
COc1ccc(NC(=O)C(NC(=O)Cc2cccs2)c2ccc(C)cc2)cc1 (centres undefined)	-3	0	1	-3	4.7*
CCOc1ccc(N2CC(C(=O)Nc3cc(C)on3)CC2=O)cc1 (centres undefined)	1	76*	-6	10	1
O=C(/C=C/c1ccc(Cl)cc1)Nc1nccs1	0	.	63*	38	0
CC1(C(=O)NCCc2ccccc2)Cc2c(-c3ccccc3)ccnc2O1 (centres undefined)	-2	.	.	.	.
O=C1c2ccccc2C(Nc2ccccc2)N1Cc1ccc2c(c1)OCO2 (centres undefined)	5	4	7	15	2
COc1ccccc1-c1sc2cc3c(cc2c1-c1ccc(OCCN2CCOCC2)cc1)OCO3	1	.	.	.	-2
CCOc1ccc(CC(=O)C2C(=O)CC(C)(C)CC2=O)cc1OCC	1	0	9	-1	4.4*
CCCCNc1c(-c2ccc(-c3cccc(Cl)c3)cc2)nc2ccccn12	2	56*	22	21	1
CCCCCCSc1ccc(-c2nc3ccccn3c2NCCCC)cc1	1	-1	8	9	0
COc1ccccc1NC(=S)Nc1ccccn1	6	117*	38	11	0
SMILES	FXN GAA850 act	AHR activator	HSF1 activator	HSF1 inhib	NR0B1 inh
Cc1ccc(S(=O)(=O)N/N=C/c2ccc(OCC(=O)NC(C)C)cc2)cc1	2	-3	-14	-4	0
Fc1ccc2cc(-c3ccccc3)ncc2c1	7	28	.	.	2
O=C1c2ccccc2C(Nc2ccc3c(c2)OCCO3)N1c1ccccn1 (centres undefined)	-3	7	-74	-70*	-2
O=C(Nc1cc(C(F)(F)F)ccc1N1CCOCC1)c1cccs1	2	5	-4	-2	4.6*
COc1cccc(C(=O)CC(=O)C(=O)Nc2cc(Cl)c(OC)cc2OC)c1	3	0	7	4	0
CCn1ncc(Cl)c1C(=O)Nc1cc([N+](=O)[O-])ccc1OC	1	60*	2	0	1
CC(Sc1nnc(C2CC2)n1C1CC1)C(=O)c1ccc(Br)cc1 (centres undefined)	3	.	.	.	-2
O=C(Nc1ccc2c(c1)OCO2)c1cc(-c2cccnc2)nc2ccccc12	0	47*	34	5	-2
Cc1nc2ccccc2nc1N/N=C/c1ccc(O)cc1	4	76*	-12	-9	1
CC(C=NNc1ccc([N+](=O)[O-])cn1)=Cc1ccccc1	5	.	.	.	7.5*
CC(C)CN1CC(C)C(=O)NC1=S (centres undefined)	1	.	.	.	0
COc1ccc(/C=C/c2nnc(NC(C)=O)s2)cc1	4	18	57*	30	2
CCCCOc1ccc(C2CCC(C(C)=O)C(C)C2)cc1 (centres undefined)	3	-4	-19	-5	4.7*
C/C(=N\Nc1ccc(C)c(Cl)c1)c1cccnc1	3	54*	5	-5	2
N#C/C(=C/c1ccc(Sc2nc3ccccc3[nH]2)o1)c1cccc(F)c1	0	4	32	22	-2
CCOc1ccc(Cl)cc1/C=N/NC(=O)c1ccccc1	3	29	-7	-8	0
COC(=O)c1cccc(Cn2c(Cl)c(/C=N/Nc3ccccc3C)sc2=O)c1	-1	5	151*	155	3
Cc1cc(-c2ccc(Br)cc2)n[nH]1	6	16	44	27	4
CC(=O)N1N=C(c2ccc(C)cc2)CC1c1ccco1 (centres undefined)	3	7	19	18	0
O=C1CC(N(O)C2CC(=O)N(Cc3ccccc3)C2=O)C(=O)N1Cc1ccccc1 (centres undefined)	-3	-1	57*	16	0
O=C(Nc1ccc(Cl)c(Cl)c1)Nc1ccccc1O	3	27	92*	47	2
Cc1cccc(-c2ocnc2C(=O)Nc2ccccc2NC(=O)c2ccccn2)c1	1	56*	3	6	1
COc1ccc(C/C(N)=N/OC(=O)c2cccs2)cc1	0	-3	22	23	1
O=C(c1ccccc1)C(c1ccccc1)c1ccccc1	2	9	16	0	0
CCN(CC)CCNC(=O)CNC(=O)c1nn(-c2ccc(OC)c(OC)c2)c(=O)c2ccccc12	-1	2	-3	-15	4.9*
SMILES	FXN GAA850 act	AHR activator	HSF1 activator	HSF1 inhib	NR0B1 inh
O=C(N/C(=C/C=C/c1ccccc1)C(=O)N1CCOCC1)c1ccccc1Cl	2	67*	2	0	1
COc1cc(OC)cc(C(=O)Nc2nc3ccc(S(C)(=O)=O)cc3s2)c1	4	49*	27	18	0
CC(C)c1ccc(/C=N/NC(=O)c2cccc(Cl)c2)cc1	-1	7	55*	36	1
Cc1cc(NC(=O)CCC(=O)N(CC(=O)NCC2CCCO2)c2ccc(F)c(Cl)c2)no1 (centres undefined)	-1	1	2	-5	4.2*
COc1ccc(CN2CCNC(=O)C2CC(=O)NCc2cc(C)n(C)n2)c(F)c1 (centres undefined)	1	-2	-1	-6	1
CCC1=C(c2ccc(C)cc2)S(=O)(=O)N=C1N1CCC(C(=O)NCCCN2CCCCC2)CC1	0	-2	-4	-1	1
CCOC(=O)/C=C/C(=O)N1CCc2ccccc21	-2	11	84*	62	-1
COC(=O)[C@H](CC(C)C)NC(=O)Cn1cnc(C(=O)Nc2ccc(C)c(C)c2)n1	2	.	.	.	0
